Records with an inconclusive call do not appear. Values without a mark were called inactive. Calls of active or inactive are those of the source. Calls come from the whole dose curve; as a rule, active = well fitted inhibition curve with a large enough effect; inconclusive = small, poorly fitted or top-dose-only effect; inactive = flat fitted curve, though single readings scatter.
biological target: Voltage-gated inwardly rectifying potassium channel KCNH2 (Homo sapiens) (UniProt Q12809); experiment: qHTS Assay for Small Molecule Inhibitors of the Human hERG Channel Activity (AID 588834); conditions: U2OS BacMam hERG, FluxOR thallium flux fluorescence; series mostly up to 46.1 µM; activity change, negative = inhibition: at the top concentration;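 note: lower thallium flux fluorescence means stronger hERG block; nearly all actives have a fitted effect of over 50% in size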; for activity change, negative = inhibition: top concentration of the series differs between compounds; % is set by controls: 0 for no effect and ±100 for the full control effect
Sequence (Q12809 whole entry, looked up): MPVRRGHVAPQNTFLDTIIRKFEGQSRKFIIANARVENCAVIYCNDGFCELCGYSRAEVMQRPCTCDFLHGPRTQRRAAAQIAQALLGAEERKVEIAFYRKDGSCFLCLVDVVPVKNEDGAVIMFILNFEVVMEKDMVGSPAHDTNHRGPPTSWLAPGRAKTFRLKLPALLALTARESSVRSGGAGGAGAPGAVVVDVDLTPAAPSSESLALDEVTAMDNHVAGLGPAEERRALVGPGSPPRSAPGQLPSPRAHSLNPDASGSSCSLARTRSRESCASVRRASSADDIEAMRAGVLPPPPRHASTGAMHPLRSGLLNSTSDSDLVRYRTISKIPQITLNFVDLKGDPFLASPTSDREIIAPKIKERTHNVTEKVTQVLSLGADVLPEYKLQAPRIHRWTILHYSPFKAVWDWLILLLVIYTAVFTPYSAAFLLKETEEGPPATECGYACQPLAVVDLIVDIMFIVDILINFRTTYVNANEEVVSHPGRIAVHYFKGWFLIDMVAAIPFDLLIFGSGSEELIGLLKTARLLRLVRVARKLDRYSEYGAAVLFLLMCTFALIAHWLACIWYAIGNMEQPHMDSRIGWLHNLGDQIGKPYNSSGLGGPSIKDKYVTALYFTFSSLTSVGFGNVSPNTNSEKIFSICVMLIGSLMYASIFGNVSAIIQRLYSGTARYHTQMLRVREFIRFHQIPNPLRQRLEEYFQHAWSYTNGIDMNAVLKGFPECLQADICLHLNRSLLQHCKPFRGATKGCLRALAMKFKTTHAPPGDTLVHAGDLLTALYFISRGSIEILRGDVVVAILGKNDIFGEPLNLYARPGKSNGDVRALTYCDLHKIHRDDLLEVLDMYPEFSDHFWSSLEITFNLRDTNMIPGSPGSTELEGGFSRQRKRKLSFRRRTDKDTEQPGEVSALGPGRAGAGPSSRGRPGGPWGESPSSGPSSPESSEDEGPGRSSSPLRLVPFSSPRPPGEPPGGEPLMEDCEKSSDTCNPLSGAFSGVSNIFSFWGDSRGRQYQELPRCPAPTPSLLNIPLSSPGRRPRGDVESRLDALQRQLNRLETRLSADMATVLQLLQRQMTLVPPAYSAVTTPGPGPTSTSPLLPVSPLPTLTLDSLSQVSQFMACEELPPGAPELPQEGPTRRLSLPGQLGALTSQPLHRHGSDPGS
Procedure, shortened: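 U2OS cells BacMam-transduced with hERG, 2000 cells/well, compound ~10 min at 37 °C before stimulation buffer. FluxOR thallium flux fluorescence read kinetically on FDSS; decrease indicates block; AC50 from Hill fits.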
Potency is the fitted concentration of half-maximal effect.

Structure (SMILES) | activity change, negative = inhibition | Potency
CCC1(c2ccccc2)C(=O)NC(=O)N(C(=O)c2ccccc2)C1=O (centres undefined) | 7.24% | 
CCC1(C)CC(=O)NC(=O)C1 | -2.2% [at 20.6 µM] | 
O=c1[nH]cc(N(CCCl)CCCl)c(=O)[nH]1 | 11.7% | 
CCC(=O)O[C@@](Cc1ccccc1)(c1ccccc1)[C@@H](C)CN(C)C | 1.62% [at 20.6 µM] | 
CNC1(c2ccccc2Cl)CCCCC1=O (centres undefined) |  | inactive
O=C1CN(O)C(c2ccccc2)=c2cc(Cl)ccc2=N1 | 10.4% | 
c1csc(C2(N3CCCCC3)CCCCC2)c1 | -9.59% | 
CCCCNCC(O)c1ccc(O)cc1 (centres undefined) | 4.49% | 
CCCC(C)(COC(N)=O)COC(=O)NC1CC1 (centres undefined) | 0.412% | 
CCON=O | 12.1% | 
N#CC1(N2CCCCC2)CCCCC1 | -12.8% | 
CCC1(CC)C(=O)NC(=O)N(C)C1=O | 8.79% | 
CCCC(C)C1(CC)C(=O)NC(=O)NC1=O (centres undefined) | 3.04% | 
CC(N)Cc1ccc(O)cc1 (centres undefined) | -15.6% | 
CC(=O)OC1CN2CCC1CC2 (centres undefined) | 13.1% | 
COC1=CC=C2[C@H]3Cc4ccc(OC)c5c4[C@@]2(CCN3C)[C@H]1O5 | -2.06% [at 20.6 µM] | 
OC(c1ccccc1)(c1ccccc1)C1CN2CCC1CC2 (centres undefined) |  | 3.55 µM (active)
FC(F)OC(F)(F)C(F)Cl (centres undefined) | -9.7% | 
O=C1CCCCC1CN1CCCCC1 (centres undefined) | 28.3% | 

Structure (SMILES) | activity change, negative = inhibition | Potency
C=CCN1CC[C@]23c4c5ccc(O)c4O[C@H]2[C@@H](O)C=C[C@H]3[C@H]1C5 | 21.9% | 
O=C1CN=C(c2ccccc2)c2cc(Cl)ccc2N1CC1CC1 | -16.9% | 
CCC1(c2ccccc2)C(=O)NC(=O)NC1=O | 5.96% | 
O[C@H]1[C@H]2[C@H](O)CCCN2C[C@H]1O | 3.66% | 
C=CCN1CCC23c4c5ccc(O)c4O[C@H]2C(=O)CC[C@@]3(O)C1C5 (some centres undefined) | 16.5% | 
CC(=O)OO | 0.147% | 
O=P(O)(O)C(Cl)(Cl)P(=O)(O)O | 5% | 
S=C(S)N1CCNCC1 | -4.1% | 
COc1ccc2c3c1O[C@H]1C(=O)CC[C@H]4[C@@H](C2)N(C)CC[C@]314 | 5.08% | 
Oc1cccc[c]1[Hg][Cl] |  | 20 µM (active)
CC(=O)O[C@H]1CC[C@H]2[C@@H]3CCC4=CC(=O)CCC4=C3C=C[C@]12C | 11% | 
CN1CCCC(=C(c2cccs2)c2cccs2)C1 |  | 8.91 µM (active)
Cn1sc(Cl)cc1=O | 6.44% | 
CC(Cc1ccccc1)NC=O (centres undefined) | 7.23% | 
CNC(=O)Oc1ccccc1C(=O)Nc1ccccc1 | -5.41% | 
CN1C2CCC1CC(OC(c1ccccc1)c1ccc(Cl)cc1)C2 (centres undefined) |  | 0.501 µM (active)
CC[N+](C)(CC)CCOC(=O)C(O)(c1ccccc1)c1ccccc1 | 1.71% | 
CCCCCCCCCC(=O)O[C@H]1CC[C@H]2[C@@H]3CCC4=CC(=O)CC[C@]4(C)[C@H]3CC[C@]12C | -1.15% | 

biological target: Luciferin 4-monooxygenase (Photinus pyralis) (UniProt P08659); experiment: Biochemical firefly luciferase enzyme assay for NPC (AID 624030); note: nearly all actives have a fitted effect of over 70% in size;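 for activity change, negative = inhibition: purified P. pyralis luciferase at 10 nM with luciferin and ATP substrate; 0% = DMSO and -100% = full luciferase inhibition by PTC124 control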; conditions: purified P. pyralis luciferase, luminescence, 5 min; series mostly up to 58.6 µM; activity change, negative = inhibition: at the top concentration
Sequence (P08659 whole entry, looked up): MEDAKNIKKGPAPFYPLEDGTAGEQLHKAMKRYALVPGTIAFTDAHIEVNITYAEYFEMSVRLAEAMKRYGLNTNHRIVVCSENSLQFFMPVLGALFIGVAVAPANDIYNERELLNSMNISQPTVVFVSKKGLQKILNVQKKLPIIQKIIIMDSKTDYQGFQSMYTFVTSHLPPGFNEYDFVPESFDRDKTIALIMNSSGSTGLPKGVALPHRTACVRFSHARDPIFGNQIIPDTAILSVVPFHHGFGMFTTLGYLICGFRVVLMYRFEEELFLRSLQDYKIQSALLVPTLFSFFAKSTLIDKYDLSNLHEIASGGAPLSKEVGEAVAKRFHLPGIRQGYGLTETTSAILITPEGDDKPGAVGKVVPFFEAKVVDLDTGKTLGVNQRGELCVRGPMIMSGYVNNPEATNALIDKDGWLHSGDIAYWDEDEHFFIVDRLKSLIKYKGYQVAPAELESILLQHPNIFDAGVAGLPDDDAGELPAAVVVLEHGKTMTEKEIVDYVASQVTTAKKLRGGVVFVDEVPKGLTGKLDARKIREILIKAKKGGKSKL
Procedure, shortened: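 Purified P. pyralis luciferase at 10 nM in 50 mM Tris Acetate (final), luminescence read within 5 minutes of enzyme addition to compounds. Activity normalised to PTC124 versus DMSO; concentration-response curves classed by r2, magnitude and activity.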

Structure (SMILES) | activity change, negative = inhibition | Potency
CCC1(c2ccccc2)C(=O)NC(=O)N(C(=O)c2ccccc2)C1=O (centres undefined) | -1.73% | 
CCC1(C)CC(=O)NC(=O)C1 | 8.46% [at 24.9 µM] | 
O=c1[nH]cc(N(CCCl)CCCl)c(=O)[nH]1 | -0.306% | 
CCC(=O)O[C@@](Cc1ccccc1)(c1ccccc1)[C@@H](C)CN(C)C | -0.6% [at 24.9 µM] | 
CNC1(c2ccccc2Cl)CCCCC1=O (centres undefined) |  | inactive
O=C1CN(O)C(c2ccccc2)=c2cc(Cl)ccc2=N1 | -2.51% | 
c1csc(C2(N3CCCCC3)CCCCC2)c1 | -17.8% | 
CCCCNCC(O)c1ccc(O)cc1 (centres undefined) | 2.61% | 
CCCC(C)(COC(N)=O)COC(=O)NC1CC1 (centres undefined) | 8.37% | 
CCON=O | 1.59% | 
N#CC1(N2CCCCC2)CCCCC1 | 0.106% | 
CCC1(CC)C(=O)NC(=O)N(C)C1=O | -1.95% | 
CCCC(C)C1(CC)C(=O)NC(=O)NC1=O (centres undefined) | 1.43% | 
CC(N)Cc1ccc(O)cc1 (centres undefined) | 1.14% | 
CC(=O)OC1CN2CCC1CC2 (centres undefined) | 0.707% | 
COC1=CC=C2[C@H]3Cc4ccc(OC)c5c4[C@@]2(CCN3C)[C@H]1O5 | -0.648% [at 24.9 µM] | 
OC(c1ccccc1)(c1ccccc1)C1CN2CCC1CC2 (centres undefined) | -2.32% | 
FC(F)OC(F)(F)C(F)Cl (centres undefined) | 0.201% | 
O=C1CCCCC1CN1CCCCC1 (centres undefined) | 0.091% | 

Structure (SMILES) | activity change, negative = inhibition | Potency
C=CCN1CC[C@]23c4c5ccc(O)c4O[C@H]2[C@@H](O)C=C[C@H]3[C@H]1C5 | 1.08% | 
O=C1CN=C(c2ccccc2)c2cc(Cl)ccc2N1CC1CC1 | -7% | 
CCC1(c2ccccc2)C(=O)NC(=O)NC1=O | 0.523% | 
O[C@H]1[C@H]2[C@H](O)CCCN2C[C@H]1O | -2.47% | 
C=CCN1CCC23c4c5ccc(O)c4O[C@H]2C(=O)CC[C@@]3(O)C1C5 (some centres undefined) | 1.49% | 
CC(=O)OO | -0.668% | 
O=P(O)(O)C(Cl)(Cl)P(=O)(O)O | -0.943% | 
S=C(S)N1CCNCC1 | 2.73% | 
COc1ccc2c3c1O[C@H]1C(=O)CC[C@H]4[C@@H](C2)N(C)CC[C@]314 | 1.55% | 
Oc1cccc[c]1[Hg][Cl] |  | 10.2 µM (active)
CC(=O)O[C@H]1CC[C@H]2[C@@H]3CCC4=CC(=O)CCC4=C3C=C[C@]12C | -7.1% | 
CN1CCCC(=C(c2cccs2)c2cccs2)C1 | -1.5% | 
Cn1sc(Cl)cc1=O | 2.95% | 
CC(Cc1ccccc1)NC=O (centres undefined) | -0.342% | 
CNC(=O)Oc1ccccc1C(=O)Nc1ccccc1 |  | 14.4 µM (active)
CN1C2CCC1CC(OC(c1ccccc1)c1ccc(Cl)cc1)C2 (centres undefined) | 14.6% | 
CC[N+](C)(CC)CCOC(=O)C(O)(c1ccccc1)c1ccccc1 | 3.34% | 
CCCCCCCCCC(=O)O[C@H]1CC[C@H]2[C@@H]3CCC4=CC(=O)CC[C@]4(C)[C@H]3CC[C@]12C | -0.96% | 
